Our source for the composite z-score values is PubChem BioAssay.

The test in a line: small-molecule microarray binders of probe aLefty2, primary screen, biochemical, biotinylated probe, 635/667 nm fluorescence (AID 1094).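 Note: score merges spot fluorescence near 667 nm with spot signal-to-noise ratio.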 The conditions noted are these: higher = more signal.
`CC(C)C(O)C1C=CC2C(=O)N(C)C(=O)C2N1Nc1ccccc1` (stereo unspecified): the composite z-score was determined as 0.873.

Consider `Cc1c(NC(=O)/C(C#N)=C/C=C/c2ccc(N(C)C)cc2)c(=O)n(-c2ccccc2)n1C`, for which the composite z-score is 0.647.

Compound `COc1cc(CO)cc(I)c1O[C@H]1C=C(C(=O)NCCO)C[C@@H](N(Cc2ccc(F)cc2)C(=O)C2CCCO2)[C@@H]1O` (stereo partly specified) registered a composite z-score of -0.116.

Compound `O=C1C[C@@](C(=O)NCC(F)(F)F)(c2ccc([N+](=O)[O-])cc2)[C@@H](c2ccc(CO)cc2)N1C1CCCCC1` gave a composite z-score of 0.11.

With `COC(=O)Cn1c(C(=O)N2CCCC2)cc2c1C[C@H]1CN(C(=O)c3ccccc3)[C@@](Cc3ccc(F)cc3)(C(=O)OC)[C@@H]21`, the composite z-score was -0.0199.

In turn, `O=C(CS)NCCCCCCNC(=O)[C@H]1C[C@H]2C(=O)N[C@@H](Cc3ccccc3)C(=O)N2[C@H]1c1cccc(OCCO)c1` registered a composite z-score of 0.118.

For `COc1cc2c(cc1OC)CN(C(=O)[C@H]1[C@@H]3C(=O)O[C@@H](c4ccccc4)[C@@H](c4ccccc4)N3[C@@H](c3ccc(OCCO)cc3)[C@]13C(=O)Nc1ccc(C#CC4(O)CCCCCC4)cc13)CC2`, the composite z-score amounted to 1.02.

In turn, `O=C1O[C@H](c2ccccc2)[C@H](c2ccccc2)N2[C@H]1[C@@H](C(=O)O)[C@]1(C(=O)Nc3ccccc31)[C@H]2c1ccc(O)cc1` displayed a composite z-score of -0.166.

Take `CC(=O)N1Cc2ccccc2C[C@]2(N=C(c3ccc(OCCCO)cc3)O[C@@H]2c2ccccc2)C1=O`: the composite z-score came to 0.0081.

In the case of `Cc1ccc(S[C@]2(C(=O)O)CC(=O)N(Cc3ccccc3Cl)[C@@H]2c2ccc(CO)cc2)cc1`, the composite z-score worked out at 0.0069.

On to `COc1c(C)cc(-c2cc3c(c(-c4ccccc4)n2)[Si](C(C)C)(C(C)C)OC3)cc1C`, for which the composite z-score was determined as 0.0008.

As for `O=C(CCCCCCC(=O)Nc1ccccc1)N/N=C/c1ccccc1`, the composite z-score was -0.105.

Consider `CCOC(=O)C[C@H]1[C@H](OC(=O)Cc2ccc3c(c2)OCO3)[C@@H](NC(=O)C2CCCCC2)c2cc(OCCCO)ccc2N1C(=O)c1ccc2ccccc2n1`, for which the composite z-score was -0.0798.

In turn, `O=C(NC1CC1)[C@@H]1c2ccccc2C(=O)N(Cc2ccccc2)[C@H]1c1ccc(CO)cc1` yielded a composite z-score of -0.479.

Take `NC(N)=NCc1cn(CCc2c[nH]c3ccccc23)nn1`: the composite z-score is -0.166.

Take `COCCCNC(=O)[C@@]1(Sc2ccc(C)cc2)CC(=O)N(Cc2cc(C(F)(F)F)cc(C(F)(F)F)c2)[C@@H]1c1ccc(CO)cc1`: the composite z-score was -0.0927.

Regarding `O=C1O[C@@H](c2ccccc2)[C@@H](c2ccccc2)N2[C@@H](c3ccc(O)cc3)[C@]3(C(=O)Nc4ccc(C#CC5=CCCCC5)cc43)[C@@H](C(=O)N3CCN(c4ncccn4)CC3)[C@H]12`, the composite z-score was found to be 0.517.

On to `COCCOC(=O)N1C(=O)[C@@]2(c3cc(C#CC4=CCCCC4)ccc31)[C@H](c1ccccc1OCCO)N1[C@H](c3ccccc3)[C@H](c3ccccc3)OC(=O)[C@H]1[C@@H]2C(=O)N1CCc2cc(OC)c(OC)cc2C1`, for which the composite z-score was -0.479.

The compound `CC[C@H]1C2=C3C(CC[C@H]4C(OCc5ccc(F)cc5C(F)(F)F)OC[C@](C)([C@@H]34)N(C(=O)OC(C)(C)C)C2)C2COC(=O)OCC21` (stereo partly specified) registered a composite z-score of 0.375.

In turn, `CO[C@H]1O[C@H](CO)[C@@H](OC(=O)Nc2ccccc2-c2ccccc2)[C@H](OC(=O)Nc2ccc3c(c2)OCO3)[C@@H]1OC(=O)Nc1ccc2c(c1)OCO2` had a composite z-score of -0.0269.

Take `COCCCNC(=O)[C@@]1(Sc2ccc(C)cc2)CC(=O)N(C2Cc3ccccc3C2)[C@@H]1c1ccc(CO)cc1I`: the composite z-score is -0.0441.

`Cc1ccc(S[C@]2(C(=O)NCc3ccccc3)CC(=O)N(C(C)C)[C@@H]2c2ccc(CO)cc2I)cc1` had a composite z-score of 0.299.

Consider `CC(C)C(O)C1C=CC2C(=O)N(C)C(=O)C2N1N(c1ccccc1)c1ccccc1` (stereo unspecified), for which the composite z-score is 0.0443.

Regarding `O=C1OCC=C[C@H]2OC34C=CCN(Cn5nnc6ccccc65)C(=O)[C@H]3N(CCCCCCO)C(=O)[C@@H]4[C@@H]12` (stereo partly specified), the composite z-score is -0.0356.

Turning to `COC(=O)[C@@]1(Cc2ccccc2)[C@H]2c3cc(C(=O)N4CCCC4)n(Cc4cc(F)cc5c4OCOC5)c3C[C@H]2CN1C(=O)c1ccccc1`, the composite z-score came out at 0.331.

As for `O=C(O)[C@H](Cc1ccccc1)n1cc(-c2ccccn2)nn1`, the composite z-score is -0.103.

`CN(C)CCCNC(=O)[C@@]1(c2ccc([N+](=O)[O-])cc2)CC(=O)N(CC23CC4CC(CC(C4)C2)C3)[C@@H]1c1ccc(CO)cc1`: the composite z-score was determined as 0.969.

Consider `CCOC(=O)C[C@H]1[C@H](OC(=O)c2ccc(-c3ccccc3)cc2)[C@@H](NC(=O)c2ccc3ccccc3n2)c2cc(OCCCO)ccc2N1C(=O)c1ccccc1`, for which the composite z-score is -0.171.

Compound `CCOC(=O)C1=CC[C@@H](c2ccccc2)N(S(=O)(=O)c2ccc(C)cc2)C1` gave a composite z-score of 0.365.

Compound `CCOC(=O)[C@H]1C/C=C/C[C@H](C(=O)OCC)C(=O)O[C@H]2[C@@H](OC)O[C@H](CO)[C@@H](OC(=O)Nc3ccc(OC)cc3)[C@@H]2OC1=O` returned a composite z-score of 0.217.

For `COC(=O)[C@H](Cc1ccccc1)N1CC(/C=C/C2CC2)=C[C@@H]1[C@@H](O)Cc1ccccc1`, the composite z-score was found to be 0.0166.

Consider `Cc1ccc(F)cc1S(=O)(=O)N[C@@H]1CCN(Cc2ccc(Oc3ccccc3)cc2)C1`, for which the composite z-score was -0.0073.

`COCCOC(=O)N1C(=O)[C@@]2(c3cc(C#Cc4ccc(OC)cc4)ccc31)[C@H](C(=O)NC[C@H](O)c1ccccc1)[C@H]1C(=O)O[C@H](c3ccccc3)[C@H](c3ccccc3)N1[C@@H]2c1ccc(O)cc1` registered a composite z-score of -0.0159.

`CN(C)CCCNC(=O)[C@@H]1c2ccccc2C(=O)N(CC23CC4CC(CC(C4)C2)C3)[C@H]1c1ccc(CO)cc1` came in with a composite z-score of -0.227.

`CCOC(=O)[C@@H]1[C@@H]2C(=O)N(CC)C(=O)[C@@H]2C[C@@H]1Sc1ccccc1` displayed a composite z-score of -0.0632.

In turn, `CC(C)C(=C=CC[C@@H](O)c1ccccc1OCCO)C[C@@H](O)COCc1ccccc1` came in with a composite z-score of -0.139.
